Screening results deposited in PubChem BioAssay by National Center for Advancing Translational Sciences (NCATS).
Most compounds without a hit are left out; they make up all but 3% or so of the library.
KDM5B inhibitor: inhibitors of human KDM5B histone demethylase; Q9UGL1; KDM5B demethylase, FDH-coupled NADH fluorescence (FDH is formaldehyde dehydrogenase); Potency, µM (titrated, usually from 57.7 µM), hits mostly inhibitors; hit rate 2.6% among 220,000; AID 1347165; also: potency is read from the fitted curve at half-maximal effect; 0% is about no effect; nearly all actives have a fitted effect of over 70% in size
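Compound dilutions met 200 nM (final) KDM5BΔAP for 10 min at room temperature before substrate addition. The substrate mix held 12.5 µM H3K4me3 with cofactors 25 µM α-ketoglutarate and 50 µM Fe²⁺. NADH signal gain over 30 min defined activity.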
SNCA expr inhib: SNCA gene expression inhibition; HEK-293 SNCA-luciferase knock-in, luminescence, 24 h; Potency, µM (series often up to 57.2 µM), without a hit: at the highest dose activity change, negative = inhibition, actives largely listed as inhibitors; hit rate 0.17% among 140,000; AID 1671194;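 also: potency is read from the fitted curve at half-maximal effect; plate controls were DMSO cells for no effect and cell-free wells for full effect; nearly all actives have a fitted effect of over 45% in size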
HEK293 viab: counter-screen for SNCA expression inhibitors: cell viability; HEK-293-SNCA-luc viability, GF-AFC fluorescence, 24 h; Potency, µM (highest dose often 57.1 µM), for inactives: at the top dose activity change, negative = cytotoxicity, actives largely listed as cytotoxic; hit rate 0.12% among 150,000;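 also: potency is read from the fitted curve at half-maximal effect; 0% = DMSO-treated cells and -100% = medium-only wells without cells; nearly all actives have a fitted effect of over 30% in size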
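HEK-293-SNCA-luc cells (1500/well) plated 24 h, then exposed 24 h to a dilution series; GF-AFC added 30 min at 37C, fluorescence 405/540 nm; normalised to medium-only and DMSO wells, Hill fit.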
IP6K1 inhibitor: IP6K1 kinase inhibition | Q92551 | IP6K1 kinase, ADP-Glo luminescence, 2 h; stronger effect = lower value | activity change, % (series mostly up to about 58 µM) | hit rate 0.81% among 140,000 | AID 1645851; in the data active = activity change below about -25%; also: % is scaled to controls: 0 for no effect and ±100 for the full control effect
Target sequence (Q92551 whole entry, looked up): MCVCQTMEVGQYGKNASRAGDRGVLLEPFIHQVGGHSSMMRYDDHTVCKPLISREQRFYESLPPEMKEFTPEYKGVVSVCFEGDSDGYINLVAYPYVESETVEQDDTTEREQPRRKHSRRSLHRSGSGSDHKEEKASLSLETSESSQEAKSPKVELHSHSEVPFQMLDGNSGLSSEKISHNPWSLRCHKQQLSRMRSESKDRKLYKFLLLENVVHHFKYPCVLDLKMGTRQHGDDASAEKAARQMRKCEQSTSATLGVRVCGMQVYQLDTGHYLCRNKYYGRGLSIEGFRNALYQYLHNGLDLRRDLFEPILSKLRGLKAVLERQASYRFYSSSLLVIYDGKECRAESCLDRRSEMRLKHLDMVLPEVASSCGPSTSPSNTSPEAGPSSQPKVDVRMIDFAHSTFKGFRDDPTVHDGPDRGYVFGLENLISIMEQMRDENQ
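ADP-Glo luminescence measures ADP made by human IP6K1 during a 2 h RT reaction with ATP/IP6 (mix at 1.3 mM/130 uM); top library doses 57.5 and 19.1 uM final.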
The depositor's hits bear a star; [ ] = remark or other dose. Unless noted, calls follow the shape of the dose curve; as a rule, active = well fitted curve in the direction sought with a large enough effect; inconclusive = small, poorly fitted or top-dose-only effect, or another doubt; inactive = no such curve, though single readings can be large; an effect the other way counts as inactive or inconclusive.

For COc1ccc(-c2cc([C@H]3CN4CC[C@H]3C[C@@H]4CNC(=O)C3CCC3)nc(C)n2)cc1OC the results were KDM5B inhibitor 31.6µM*, SNCA expr inhib -14.5%, HEK293 viab -4.7% and IP6K1 inhibitor 67.7.
`COc1cc2c(cc1Oc1ccccc1)NC(=O)C21CCN(c2ncccn2)CC1` gave KDM5B inhibitor inconclusive, SNCA expr inhib -47.4%[87.6 µM], HEK293 viab -16.5%[87.6 µM] and IP6K1 inhibitor -13.6.
`CNc1ccc2oc(C[C@H]3O[C@@]4(CC[C@H]3C)O[C@H](C(C)C(=O)c3ccc[nH]3)[C@H](C)C[C@H]4C)nc2c1C(=O)O` (some centres undefined) gave HEK293 viab 9.47µM* and IP6K1 inhibitor 6.6.
For CC(=O)N1C[C@@H]2C[C@H](C1)c1ccc(NC(=O)Nc3ccccc3)c(=O)n1C2 the results were KDM5B inhibitor 28.2µM*, SNCA expr inhib -21.1%[87.6 µM], HEK293 viab -3.2%[87.6 µM] and IP6K1 inhibitor -5.6.
OCC1CN(C2CCC2)CC12CCN(Cc1cccnc1)CC2 (centres undefined) was read as KDM5B inhibitor inconclusive, SNCA expr inhib 0.7%, HEK293 viab -2.0%[12.5 µM] and IP6K1 inhibitor 10.6.
`O=C(NC1CCCCC1)N1C[C@@H]2C[C@H](C1)c1c(/C=C/c3ccc(Cl)cc3)ccc(=O)n1C2` gave KDM5B inhibitor inactive, SNCA expr inhib -0.8%, HEK293 viab -9.9% and IP6K1 inhibitor 5.8.
`CNc1nc(N2C[C@H]3CN(CCOC)C[C@@]3(C(=O)O)C2)ncc1F` gave KDM5B inhibitor 15.8µM*, SNCA expr inhib inconclusive, HEK293 viab -1.2% and IP6K1 inhibitor 22.2.
CN1C(=O)CO[C@H]2CN(Cc3ccccn3)C[C@H]21 was read as KDM5B inhibitor 39.8µM*, SNCA expr inhib 24.9%[87.6 µM], HEK293 viab -0.9%[87.6 µM] and IP6K1 inhibitor 2.2.
`CCNC(=O)NC[C@H]1C[C@@H]2CCN1C[C@@H]2c1cc(-c2ccc(OC)c(OC)c2)nn1C` gave KDM5B inhibitor inactive, SNCA expr inhib inconclusive, HEK293 viab 0.7%[87.6 µM] and IP6K1 inhibitor 5.8.
`Cc1cccn2c(CC(=O)N3CCN(C)[C@@H]4CS(=O)(=O)C[C@@H]43)cnc12` gave KDM5B inhibitor 28.2µM*, SNCA expr inhib 29.7%, HEK293 viab 0.3% and IP6K1 inhibitor 9.0.
`N#Cc1ccccc1S(=O)(=O)N1C[C@@H]2C[C@H](C1)c1ccc(-c3ccc(Cl)cc3)c(=O)n1C2` gave KDM5B inhibitor 35.5µM*, SNCA expr inhib -4.2%, HEK293 viab -10.2% and IP6K1 inhibitor -9.3.
COc1cc2c(cc1OCc1ccncc1)NC(=O)C21CCN(Cc2ccccc2O)CC1 was read as KDM5B inhibitor inactive, SNCA expr inhib 1.0%, HEK293 viab 0.1% and IP6K1 inhibitor -6.6.
For CCc1cnc(N2CCC3(CC2)C(=O)Nc2cc(Oc4ccccc4)c(OC)cc23)nc1 the results were KDM5B inhibitor 31.6µM*, SNCA expr inhib inconclusive, HEK293 viab -13.4%[87.6 µM] and IP6K1 inhibitor -14.4.
`C[C@@H]1O[C@@H](OC2CCC3(C=O)C(CCC4C3CCC3(C)C(C5=CC(=O)OC5)C(O)CC43O)C2)[C@H](O)[C@H](O)[C@H]1O[C@@H]1O[C@H](CO)[C@@H](O)[C@H](O)[C@H]1O` (some centres undefined) gave HEK293 viab -32.4%[23.9 µM] and IP6K1 inhibitor 2.9.
Screening CC[C@H]1CN2CC[C@H]1C[C@@H]2CNC(=O)c1ccc2ccccc2c1 returned KDM5B inhibitor inactive, SNCA expr inhib 2.4%[87.6 µM], HEK293 viab -1.8%[87.6 µM] and IP6K1 inhibitor -6.9.
Screening COc1ccc(S(=O)(=O)NC[C@H]2C[C@@H]3CCN2C[C@@H]3CN2CCC(Cc3ccccc3)CC2)cc1 returned KDM5B inhibitor inactive, SNCA expr inhib inconclusive, HEK293 viab inconclusive and IP6K1 inhibitor -1.7.
For COc1cc2c(cc1OCc1ccccc1)N(C(=O)c1cc3ccccc3[nH]1)CC21CCN(C)CC1 the results were KDM5B inhibitor inconclusive, SNCA expr inhib inconclusive, HEK293 viab inconclusive and IP6K1 inhibitor -9.3.
`COc1ccc(N2CC3CCC(C2)N3CC(F)(F)F)cn1` gave KDM5B inhibitor 56.2µM*, SNCA expr inhib -8.9%, HEK293 viab -0.3% and IP6K1 inhibitor -6.1.
Screening Cn1ccc2ccc(C(=O)N3CCC(C#N)(c4ccccc4)CC3)cc21 returned KDM5B inhibitor inconclusive, SNCA expr inhib -5.4%, HEK293 viab -2.3% and IP6K1 inhibitor -0.2.
`CN(C)Cc1ccccc1-c1ccc2n(c1=O)C[C@H]1C[C@@H]2CN(C(=O)c2ccco2)C1` gave KDM5B inhibitor 31.6µM*, SNCA expr inhib -10.6%[87.6 µM], HEK293 viab 4.7%[87.6 µM] and IP6K1 inhibitor 0.7.
COc1cc2c(cc1Oc1cccc(N(C)C)c1)NC(=O)C21CCN(Cc2cccc(O)c2)CC1 was read as KDM5B inhibitor inactive, SNCA expr inhib -10.0%, HEK293 viab -13.9% and IP6K1 inhibitor -18.3.
For O=C(C1CCCCC1)N1C[C@@H]2C[C@H](C1)c1c(/C=C/c3ccc(Cl)cc3)ccc(=O)n1C2 the results were KDM5B inhibitor 25.1µM*, SNCA expr inhib 8.5%, HEK293 viab -29.2% and IP6K1 inhibitor 18.0.
O=C(Nc1ccc2n(c1=O)C[C@H]1C[C@@H]2CN(C(=O)NC2CCCCC2)C1)c1ccccn1 was read as KDM5B inhibitor inactive, SNCA expr inhib -27.1%, HEK293 viab -21.8% and IP6K1 inhibitor -12.5.
`c1ccc(O[C@H]2CNC3Cc4c([nH]c5ccccc45)C2C3)nc1` (some centres undefined) gave IP6K1 inhibitor 26.6.
Screening COc1ncccc1-c1cnc2[nH]cc(CC(=O)N3CCN(C)CC3)c2c1 returned KDM5B inhibitor 35.5µM*, SNCA expr inhib 8.7%[87.6 µM], HEK293 viab 1.8%[87.6 µM] and IP6K1 inhibitor -4.6.
`COc1cc2c(cc1Oc1cccc(N(C)C)c1)NC(=O)C21CCN(c2ncc(F)cn2)CC1` gave KDM5B inhibitor 31.6µM*, SNCA expr inhib -10.4%, HEK293 viab -6.8% and IP6K1 inhibitor -22.9.
`O=C(CN1CCCC1=O)NCc1ccc(F)cc1Cl` gave KDM5B inhibitor inactive, SNCA expr inhib 29.9%, HEK293 viab 4.6% and IP6K1 inhibitor -2.0.
For COc1cc2c(cc1Oc1cccc(N(C)C)c1)NC(=O)C21CCN(c2ncccn2)CC1 the results were KDM5B inhibitor inconclusive, SNCA expr inhib -11.3%, HEK293 viab -15.8% and IP6K1 inhibitor -8.8.
`CCOc1ccc(Oc2ccc(OCc3cc(F)ccc3F)cc2)c(N)c1` gave HEK293 viab 1.0% and IP6K1 inhibitor 3.3.
Screening COc1cc2c(cc1OC1CCCC1)NC(=O)C21CCN(c2ccc(C#N)cn2)CC1 returned KDM5B inhibitor 31.6µM*, SNCA expr inhib 3.8%[87.6 µM], HEK293 viab 8.6%[87.6 µM] and IP6K1 inhibitor -7.9.
Screening CN(Cc1cccc(-c2ccncc2)c1)C(=O)Oc1ccc(-c2ccc(C(N)=O)cc2)cc1 returned HEK293 viab inconclusive and IP6K1 inhibitor -13.9.
For Cc1ccccc1-c1ccc2n(c1=O)C[C@H]1C[C@@H]2CN(C(=O)c2ccc(F)cc2)C1 the results were KDM5B inhibitor 35.5µM*, SNCA expr inhib 4.8%[87.6 µM], HEK293 viab -4.7%[87.6 µM] and IP6K1 inhibitor 1.1.
O=C(O)C1=NOC2CN(CC3CCNC3)CC12 (centres undefined) was read as KDM5B inhibitor 141µM*, SNCA expr inhib 12.4%[87.6 µM], HEK293 viab 4.4%[87.6 µM] and IP6K1 inhibitor 0.2.
